Measurements: PubChem BioAssay (NCATS)
Inconclusive results are not listed. A call without a number means that no potency is given here. Unmarked numbers belong to inactive results. Activity calls are given as the source filed them. Calls follow the shape of the dose curve; as a rule, active = well fitted inhibition curve with a large enough effect; inconclusive = small, poorly fitted or top-dose-only effect; inactive = no such curve, though single readings can be large or run the other way.

Tests used:
[1] = tested on: Zika virus NS2B-NS3 protease (unlinked complex); test: Primary screen GU Rhodamine qHTS for Zika virus inhibitors: Unlinked NS2B-NS3 protease assay (AID 1347159); also: nearly all actives have a fitted effect of over 60% in size; also: potency is read from the fitted curve at half-maximal effect
Summary of the method: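 Compounds, tested up to 114 microM, were incubated for 15 minutes with 25 nM unlinked NS2B-NS3 protease at pH 8.0. Cleavage of 1.5 microM Rhodamine110 substrate was then followed by fluorescence for 15 minutes.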

[2] = tested on: Zika virus NS2B-NS3 protease (linked construct); test: Primary screen NINDS Rhodamine qHTS for Zika virus inhibitors (AID 1347160); also: nearly all actives have a fitted effect of over 55% in size
Summary of the method: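 Percent inhibition, normalized to uninhibited and enzyme-free controls, is fitted to a 4-parameter Hill equation. Fluorescence change comes from a 15-min cleavage of 1.5 microM bis-peptide Rhodamine110 substrate by 25 nM linked NS2B-NS3 at room temperature.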

Compound	Potency [1]	Potency [2]	activity change, negative = inhibition [1]	activity change, negative = inhibition [2]
CCOc1cc(N2CCC(O)CC2)ccc1Nc1ncc2c(n1)N(C1CCCC1)CCC(=O)N2C	inactive	inactive	–	–
O=S(=O)(NCC1CC1)c1ccc(Nc2nccc(N3CCCc4cc(O)ccc43)n2)cc1	39.8 µM (active)	inactive	–	–
CC(=O)O[C@H]1CC[C@H](C)[C@@]2(C)[C@H](OC(C)=O)c3c(C)coc3C(=O)[C@H]12	inactive	inactive	–	–
Cc1ccc(C(=O)N(CCCN)C(c2oc3cc(Cl)ccc3c(=O)c2Cc2ccccc2)C(C)C)cc1 (stereo not drawn)	inactive	inactive	–	–
CC#CC(=O)N1CCC[C@H]1c1nc(-c2ccc(C(=O)Nc3ccccn3)cc2)c2c(N)nccn12	inactive	inactive	–	–
C=C1C(=O)O[C@@H]2C/C(C)=C\C(=O)/C=C(\C)[C@@H](OC(=O)/C(C)=C\C)[C@H](O)[C@@H]12	inactive	inactive	–	–
CCC1C(=O)N(C)c2cnc(Nc3ccc(C(=O)NC4CCC(N5CCN(CC6CC6)CC5)CC4)cc3OC)nc2N1C(C)C (stereo not drawn)	inactive	inactive	–	–
CC(C)C(=O)OC[C@H]1O[C@H](O[C@H]2O[C@H](CO)[C@@H](O)[C@H](O)[C@H]2O)[C@H](O)[C@@H](O)[C@@H]1O	inactive	inactive	–	–
NC(=O)c1csc(C2OC(CO)C(O)C2O)n1 (stereo not drawn)	inactive	inactive	–	–
COC(=O)c1ccc(OC(CO)C(O)c2ccc(O)c(OC)c2)c(OC)c1 (stereo not drawn)	inactive	inactive	–	–
COc1cc(C2Oc3c(OC)cc(CCCO)cc3C2CO)ccc1O[C@H]1O[C@H](C)[C@@H](O)[C@H](O)[C@@H]1O (stereo partly drawn)	inactive	inactive	–	–
CCc1cnn2c(NCc3ccc[n+]([O-])c3)cc(N3CCCCC3CCO)nc12 (stereo not drawn)	inactive	inactive	–	–
CC(C)=CCC[C@](C)(O[C@@H]1O[C@H](CO[C@@H]2O[C@H](CO)[C@@H](O)[C@H](O)[C@H]2O)[C@@H](O)[C@H](O)[C@H]1O)C1CC[C@]2(C)[C@@H]1[C@H](O)CC1[C@@]3(C)CC[C@H](O[C@@H]4O[C@H](CO)[C@@H](O)[C@H](O)[C@H]4O[C@@H]4O[C@H](CO)[C@@H](O)[C@H](O)[C@H]4O)C(C)(C)[C@@H]3CC[C@]12C (stereo partly drawn)	inactive	inactive	–	–
CC1(CCOC2OC(CO)C(O)C(O)C2O)CCC23OC2(C1)C(O)CC1C(C)(C(=O)O)CCCC13C (stereo not drawn)	inactive	inactive	–	–
OCCc1ccc(O[C@@H]2O[C@H](CO)[C@@H](O)[C@H](O)[C@H]2O)cc1	inactive	inactive	–	–
CC(NC(=O)CCc1nc2ccccc2c(=O)[nH]1)c1ccccc1 (stereo not drawn)	inactive	inactive	–	–
CS(=O)(=O)N1CCC(NC(=O)c2[nH]ncc2NC(=O)c2c(Cl)cccc2Cl)CC1	inactive	inactive	–	–
COc1cc(OC)c(/C=C/S(=O)(=O)Cc2ccc(OC)c(NCC(=O)O)c2)c(OC)c1	inactive	inactive	–	–
C[C@H](N)C(=O)N[C@@H](Cc1ccc(O)cc1)C(=O)N1CCC[C@H]1C(=O)NCC(=O)N[C@@H](CCCCN)C(=O)N[C@@H](Cc1ccccc1)C(N)=O	–	–	124% [at 19.1 µM]	9.61% [at 10.7 µM]
Cc1ccc(-c2ccc3c(ccc4sc5c(c43)NC[C@@H](C)NC5=O)n2)cn1	inactive	inactive	–	–
O=C(O)c1cc2cccc([N+](=O)[O-])c2[nH]1	inactive	inactive	–	–
C[C@]12C=C[C@@]3(CCC4[C@](C)(CO)CCC[C@@]4(C)C3CC1)C2 (stereo partly drawn)	22.4 µM (active)	inactive	–	–
CCOc1ccc(S(=O)(=O)n2c(C)nc3ccccc32)cc1	inactive	inactive	–	–
CNS(=O)(=O)c1ccccc1Nc1nc(Nc2ccc(N3CCN(C)CC3)cc2OC)ncc1Cl	inactive	inactive	–	–
CC1=C(CO)C(=O)O[C@@H]([C@@H](C)[C@H]2CC[C@H]3[C@@H]4C[C@H]5O[C@]56[C@@H](O)C=CC(=O)[C@]6(C)[C@H]4CC[C@]23C)C1	inactive	inactive	–	–
CC1=C(C)C(=O)OC(C(C)C2CCC3C4CC=C5CC(OC6OC(COC7OC(CO)C(O)C(O)C7O)C(O)C(O)C6O)CC(O)C5(C)C4CCC23C)C1 (stereo not drawn)	inactive	inactive	–	–
C[C@H](C(=O)NC1CCCC1)N(C(=O)Cn1nnc(-c2ccc3c(c2)OCO3)n1)C1CCCCC1	inactive	inactive	–	–
COc1cc2c(NC3CCN(CC4CCCCC4)CC3)nc(N3CCCN(C(C)C)CC3)nc2cc1OCCCN1CCCCC1	inactive	inactive	–	–
NC(=O)c1cnc(NCCc2ccc(O)c(Cl)c2)nc1NCc1ccccc1	inactive	inactive	–	–
